Test [1] deals with Luciferin 4-monooxygenase (Photinus pyralis) (UniProt P08659). Briefly: Biochemical firefly luciferase enzyme assay for NPC (AID 624030).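 Note: purified P. pyralis luciferase at 10 nM with luciferin and ATP substrate; nearly all actives have a fitted effect of over 70% in size.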 The procedure, abridged: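 Purified P. pyralis luciferase at 10 nM in 50 mM Tris Acetate (final), luminescence read within 5 minutes of enzyme addition to compounds. Activity normalised to PTC124 versus DMSO; concentration-response curves classed by r2, magnitude and activity.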

Test [2] in a line: S16 Schwann cell PMP22 intronic element firefly luciferase assay (AID 624032). Note: nearly all actives have a fitted effect of over 30% in size. Note: potency is the fitted concentration of half-maximal effect. A digest of the protocol: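 Rat S16 Schwann cells stably carrying firefly luciferase driven by a PMP22 intronic element, in 10% FBS, treated 24 h at 37 C. ONE-Glo luminescence normalized to PTC124 control and DMSO (0%); curves classed by r2, magnitude and activity.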
Test [3] is described as follows: S16 Schwann cell PMP22 intronic element beta-lactamase assay (AID 624044; calls by dose curve; note: nearly all actives have a fitted effect of over 15% in size). A digest of the protocol:
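Beta-lactamase reporter under a PMP22 intronic regulatory element in stable S16 rat Schwann cells; 24 h compound exposure. 460 nm blue signal normalized between DMSO (0%) and potassium clavulanate, with 535 nm FRET tracking viability; curves classed by r2 and response.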

Another test relates to ATS95. Briefly: qHTS profiling for inhibitors of Plasmodium falciparum proliferation (AID 504749). Note: nearly all actives have a fitted effect of over 60% in size. Note: potency is the fitted concentration of half-maximal effect. The settings on record: P. falciparum in erythrocytes, SYBR Green DNA, 72 h; series mostly up to 12.8 µM. A digest of the protocol:
(§1)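 SYBR Green fluorescence (ex 485 nm, em 535 nm) reports parasite DNA after 72 h compound exposure of infected red cells at 0.3% parasitemia, 2.5% hematocrit; signal normalized to 0.29 uM artemisinin and vehicle wells.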

The next test has as its system CP201. The test is described as above. The settings on record: P. falciparum in erythrocytes, SYBR Green DNA, 72 h; series mostly up to 12.8 µM. A digest of the protocol: as §1
In the next test the test system is CP237. The description is as above. The settings on record: P. falciparum in erythrocytes, SYBR Green DNA, 72 h; series mostly up to 12.8 µM. A digest of the protocol:
as §1

The next test deals with CP247. Described as above. To be noted: P. falciparum in erythrocytes, SYBR Green DNA, 72 h; series mostly up to 12.8 µM. The procedure, abridged: as §1
A further test relates to CP260. Described as above. The settings on record: P. falciparum in erythrocytes, SYBR Green DNA, 72 h; series mostly up to 12.8 µM. A digest of the protocol: as §1
Another test deals with CP262. The test is described as above. To be noted: P. falciparum in erythrocytes, SYBR Green DNA, 72 h; series mostly up to 12.8 µM. The procedure, abridged: as §1
A further test concerns CP265. The description is as above. The settings on record: P. falciparum in erythrocytes, SYBR Green DNA, 72 h; series mostly up to 12.8 µM. A digest of the protocol: as §1
Another test has as its system CP269. The description is as above. To be noted: P. falciparum in erythrocytes, SYBR Green DNA, 72 h; series mostly up to 12.8 µM. The procedure, abridged: as §1
The test system of a further test is CP291. The description is as above. To be noted: P. falciparum in erythrocytes, SYBR Green DNA, 72 h; series mostly up to 12.8 µM. A digest of the protocol: as §1
A further test has as its system CP305. The test is described as above. To be noted: P. falciparum in erythrocytes, SYBR Green DNA, 72 h; series mostly up to 12.8 µM. The procedure, abridged:
as §1

The test system of a further test is CP325. Described as above. To be noted: P. falciparum in erythrocytes, SYBR Green DNA, 72 h; series mostly up to 12.8 µM. The procedure, abridged:
as §1

The next test deals with CP329. Described as above. To be noted: P. falciparum in erythrocytes, SYBR Green DNA, 72 h; series mostly up to 12.8 µM. The procedure, abridged:
as §1

A further test has as its system DIV14. The test is described as above. To be noted: P. falciparum in erythrocytes, SYBR Green DNA, 72 h; series mostly up to 12.8 µM. The procedure, abridged: as §1
A further test deals with DIV30. The test is described as above. The settings on record: P. falciparum in erythrocytes, SYBR Green DNA, 72 h; series mostly up to 12.8 µM. The procedure, abridged:
as §1

For a further test, the system named is ICS. Described as above. The settings on record: P. falciparum in erythrocytes, SYBR Green DNA, 72 h; series mostly up to 12.8 µM. A digest of the protocol:
as §1

A further test deals with P94_40. Described as above. To be noted: P. falciparum in erythrocytes, SYBR Green DNA, 72 h; series mostly up to 12.8 µM. A digest of the protocol:
as §1

The test system of the next test is TAB165. Described as above. The settings on record: P. falciparum in erythrocytes, SYBR Green DNA, 72 h; series mostly up to 12.8 µM. A digest of the protocol: as §1

Inconclusive results are not listed. Active and inactive are the calls of the source. Unless noted, calls come from the whole dose curve; as a rule, active = well fitted curve in the direction sought with a large enough effect; inconclusive = small, poorly fitted or top-dose-only effect, or another doubt; inactive = no such curve, though single readings can be large; an effect the other way counts as inactive or inconclusive.

Luciferin 4-monooxygenase (Photinus pyralis), sequence (P08659 whole entry, looked up): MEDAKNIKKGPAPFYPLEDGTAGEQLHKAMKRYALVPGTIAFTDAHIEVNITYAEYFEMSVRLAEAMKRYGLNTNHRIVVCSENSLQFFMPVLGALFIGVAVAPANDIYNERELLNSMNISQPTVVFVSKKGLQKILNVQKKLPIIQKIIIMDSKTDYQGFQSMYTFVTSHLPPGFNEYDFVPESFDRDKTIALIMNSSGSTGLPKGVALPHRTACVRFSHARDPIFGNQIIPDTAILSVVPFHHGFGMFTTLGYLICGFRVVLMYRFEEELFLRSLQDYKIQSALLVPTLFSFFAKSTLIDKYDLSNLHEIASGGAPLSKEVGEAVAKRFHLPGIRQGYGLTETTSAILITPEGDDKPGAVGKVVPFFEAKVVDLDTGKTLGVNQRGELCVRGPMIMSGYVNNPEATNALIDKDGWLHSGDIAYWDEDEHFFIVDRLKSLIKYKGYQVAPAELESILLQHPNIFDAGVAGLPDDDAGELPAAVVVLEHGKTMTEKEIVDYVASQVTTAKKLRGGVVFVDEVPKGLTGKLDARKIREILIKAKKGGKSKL

With `CN[C@H]1[C@H](O)[C@@H](O[C@@H]2[C@H](O)[C@@H](O[C@H]3OC(CN)=CC[C@H]3N)[C@@H](N)C[C@H]2N)OC[C@@]1(C)O`, the Potency entry (in test [1]; in test [2]; in test [3]; in the test on ATS95; in the test with CP201; with CP237) was “inactive” in each case. For the same compound, the Potency entry in the test on CP247, with CP260, in the test on CP262, in the test with CP265, with CP269 and in the test on CP291 was “inactive” each time. The Potency result in the test on CP305, in the test with CP325, in the test with CP329, with DIV14, with DIV30 and with ICS was “inactive” throughout. Moreover, the Potency result in the test with P94_40 and in the test with TAB165 was “inactive” each time.
Consider `CN1C(=O)C[C@H](c2ccccc2)C1=O`, for which the Potency result (in test [1]; in test [2]; in test [3]; with CP201; in the test on CP247; in the test with CP260) was “inactive” in each case. Besides, the Potency entry with CP262, with CP269, with CP291, with CP305, in the test with CP325 and with CP329 was “inactive” in each case. In addition, the Potency entry in the test with DIV14, with DIV30, in the test on ICS, in the test on P94_40 and in the test on TAB165 was “inactive” in each case. For the same compound, in the test with ATS95, the Potency was 0.0071 µM (active).
For the compound `O=C(N/N=C\c1ccc([N+](=O)[O-])o1)c1ccc(O)cc1`, the Potency in test [2] is 3.46 µM (active); with ATS95, 3.16 µM (active); with CP201 it was 5.73 µM (active); in the test on CP237, 2.51 µM (active); in the test with CP247 it was 2.82 µM (active); in the test with CP260, 2.51 µM (active). Moreover, the Potency with CP265 was 3.16 µM (active); in the test with CP269, 4.55 µM (active); in the test with CP291, 4.55 µM (active); in the test with CP305, 2.56 µM (active); with CP329, 5.73 µM (active); with DIV14, 3.22 µM (active). Besides, the Potency with DIV30 was 5.1 µM (active); in the test with ICS it was 1.41 µM (active); in the test on P94_40, 3.55 µM (active); in the test with TAB165, 3.16 µM (active). Also, the Potency entry in test [3] is “inactive”.
For `NC[C@@H]1O[C@H](O[C@H]2[C@H](O)[C@H](O[C@@H]3O[C@H](CO)[C@@H](O)[C@H](N)[C@@H]3O)[C@@H](N)C[C@H]2N)[C@@H](O)[C@H](O)[C@@H]1O`, the Potency result (in [1]; in test [2]; with ATS95; in the test on CP201; in the test on CP237; in the test with CP247) was “inactive” in each case. In addition, the Potency entry with CP260, with CP262, in the test on CP265, in the test on CP269, in the test with CP291 and in the test with CP305 was “inactive” in each case. Also, the Potency result in the test on CP325, with CP329, in the test with DIV14, in the test on DIV30, in the test on ICS and with P94_40 was “inactive” in each case. The Potency entry with TAB165 is “inactive”.
On to `CC(C)(C)NC(=O)[C@@H]1CC[C@@H]2[C@@H]3CC[C@@H]4NC(=O)C=C[C@@]4(C)[C@H]3CC[C@]21C`, for which the Potency entry (in test [3]; in the test on ATS95; with CP201; in the test on CP237; in the test with CP247; in the test on CP260) was “inactive” each time. In addition, the Potency result in the test on CP262, with CP265, in the test with CP269, in the test with CP291, in the test on CP305 and in the test with CP325 was “inactive” in each case. The Potency result in the test with CP329, in the test with DIV14, in the test with DIV30, in the test on ICS, in the test on P94_40 and in the test on TAB165 was “inactive” in each case.
`CC1=C(C(=O)O)N2C(=O)[C@@H](NC(=O)[C@@H](N)c3ccc(O)cc3)[C@@H]2SC1`: the Potency entry (in test [1]; in test [2]; in test [3]; in the test with ATS95; in the test on CP201; in the test with CP237) was “inactive” in each case. For the same compound, the Potency entry in the test on CP247, in the test on CP260, in the test on CP262, with CP265, in the test on CP269 and in the test on CP291 was “inactive” each time. For the same compound, the Potency entry in the test with CP305, with CP325, with CP329, in the test on DIV14, in the test on DIV30 and with ICS was “inactive” in each case. Moreover, the Potency result with P94_40 and in the test on TAB165 was “inactive” each time.
